Compound activity deposited in PubChem BioAssay by several laboratories.
p-CIP stab down = compounds decreasing mouse p/CIP protein stability; F442A p/CIP-EGFP cells, EGFP fluorescence, 16 h; decrease of EGFP signal, % at 10 µM; 0.01% of 290,000 active;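 active means EGFP signal decrease of at least 30% at 10 µM or well 3 SD below plate mean, unless failing retest; inactive means the rest, including hits failing retest or dose response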
PolyA inh = yeast polyadenylation inhibition. activity score, % at 12 µM. S. cerevisiae SKY197-pL101 polyadenylation reporter, beta-gal luminescence; efflux-impaired pdr1/pdr3 knockout yeast; score 100 = 6 SD above DMSO. 0.02% of 300,000 active;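 active means lowest replicate activity score at least 50, where 100 means six control SD above control mean; inconclusive means lowest score under 50 but half or more replicates reach 50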;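 further: yeast exposed to compound for 9 h at 30 °C; higher score means more reporter readthrough which indicates perturbed polyadenylation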
Platelet DG rel = platelet dense granule release activity. human platelet-rich plasma, SFLLRN dense granule ATP release, luminescence. inhibition, %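 (compounds screened at 7.5 µM in platelet-rich plasma)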. 0.22% of 300,000 active. AID 1663;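 active means mean replicate score, as percent of positive control, at or above 50; inconclusive means mean below 50 but at least one replicate at or above 50; inactive means mean and every replicate below 50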
HIF activator = HIF pathway transcriptional activation | activation, % at 7.5 µM (by protocol) | U2OS HRE-luciferase reporter, luminescence; normalized: DMSO 0%, desferrioxamine 100% | 0.32% of 300,000 active;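 active means mean activation of at least 10% of the iron chelator positive control signal, with at least half of replicates also reaching 10%; inconclusive means mean and replicate majority disagree about reaching 10%; inactive means mean and most replicates under 10%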
AHR activator = human AHR activation. P35869. AHR-responsive luciferase reporter cells, luminescence. activation, % at 5 µM. 2.5% of 320,000 active. AID 2796; in the data active means activation above about 47%;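 further: 0% = vehicle wells and 100% = reference agonist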
The depositor's hits bear a star; u = inconclusive; x = no result given. Only some compounds are listed: those with a hit (about 2.8% of all), similar ones and a draw of the others.

SMILES | p-CIP stab down | PolyA inh | Platelet DG rel | HIF activator | AHR activator
O=S(=O)(Nc1nc2ccccc2nc1N1CCc2ccccc2C1)c1ccc(Br)cc1 | -2.3 | x | x | x | 23.9
COc1ccc(C(=O)N=c2sccn2C)cc1 | -27.6 | -6.2 | 2.8 | 4.0 | 39.5
Nc1ccc2nc(-c3ccccn3)[nH]c2c1 | -26.3 | 9.5 | 9.5 | 1.1 | 39.0
CCn1c(=O)cc(OCC(=O)N2CCN(c3ccc(F)cc3)CC2)c2ccccc21 | -1.2 | 7.3 | 15.4 | 0.0 | 54.0*
NC(=O)c1c(NC(=O)c2ccncc2)sc2c1CCCC2 | -1.7 | -29.2 | -4.8 | 3.7 | 13.4
CCn1c(Cc2ccccc2)nnc1SCC(=O)c1c(N)n(C2CC2)c(=O)[nH]c1=O | x | x | x | x | -0.1
Cc1cc(C)c(C)c(S(=O)(=O)Nc2ccccc2C(=O)NCCCN2CCOCC2)c1C | 0.6 | -7.1 | 3.1 | -0.1 | 0.6
Cn1c(=O)c(-c2cc(=O)[nH][nH]2)c(O)c2ccccc21 | -12.8 | 13.0 | -0.4 | -0.2 | 51.2*
Cc1cc(Nc2ccc(Cl)cc2)nc(N)n1 | -4.5 | -1.8 | -5.8 | 3.1 | 7.4
Cc1ccccc1-c1nc2cc(N)ccc2o1 | -2.9 | -16.2 | 0.6 | 1.3 | 4.3
c1ccc2c(c1)OCC(c1csc3ncnc(N4CCCC4)c13)O2 (centres undefined) | 6.5 | -21.1 | 1.2 | -0.4 | 0.4
O=C1c2ccccc2C(=O)C1c1ccnc2ccccc12 | -0.5 | -19.4 | 6.7 | -1.6 | 62.4*
Cc1noc(/C=C/c2ccccn2)c1[N+](=O)[O-] | -5.2 | -10.1 | 1.4 | 3.1 | 1.0
Cc1ccc2[nH]c3c(c2c1)CCc1cn[nH]c1-3 | -5.9 | -5.1 | 6.3 | 0.3 | 52.9*
COc1ccc(OC)c(NC(=O)C(=S)NC2CCCCC2)c1 | 4.0 | -13.5 | -0.9 | 0.3 | 70.3*
COc1ccccc1NC(=O)c1ccc(NC(=O)CSc2nnnn2C)cc1 | -10.2 | 11.9 | -3.2 | -0.2 | 13.0
O=c1cc(CN2CCN(c3ccccc3O)CC2)nc2sccn12 | -2.3 | 9.7 | 72.4* | -0.1 | 2.5
COc1cc(C(=O)N/N=C(\C)c2ccccn2)cc(OC)c1OC | -18.7 | 6.6 | -3.3 | -0.1 | 63.4*
CC(=O)NS(=O)(=O)c1ccc(NC(=O)/C=C/c2cn(-c3ccccc3)nc2-c2ccccc2)cc1 | 0.5 | 4.8 | 4.0 | 0.4 | -0.6
O=c1[nH]c(SCc2nc3ccccc3c(=O)n2-c2ccccc2)nc2ccccc12 | 3.3 | -13.9 | 13.9 | -3.6 | 55.4*
O=[N+]([O-])CC(=Nc1ccc(F)cc1)N/N=C\c1oc(O)c2ccccc12 | 4.0 | 13.0 | 7.2 | 0.9 | 53.7*
O=C1C(=O)c2ccccc2C(O)=C1c1ccccc1F | -16.6 | -4.2 | 12.2 | 0.3 | 2.9
CN(C(=O)c1ccc(NC(=O)Cc2cccc(NC(=O)C3CCN(C(=O)c4ccccc4)CC3)c2)cc1)C1CCCC1 | x | x | x | x | 0.0
N/C(=N\OC(=O)c1ccc(Cl)cc1)c1ccccn1 | 10.4 | -13.1 | 52.1* | -2.6 | -15.4
CC(C)OC(=O)c1ccc(N)cc1 | -0.8 | 21.8 | -9.7 | 0.8 | 4.3
SMILES | p-CIP stab down | PolyA inh | Platelet DG rel | HIF activator | AHR activator
COc1ccc(-c2nc(-c3ccc(Br)o3)no2)cc1 | -0.9 | 4.7 | 21.7 | 3.0 | 17.9
CCOc1cc(N2CCOCC2)c(OCC)cc1NC1=NCCCCC1 | -4.2 | 15.9 | 5.3 | -0.2 | 1.8
NC(=S)N/N=C/c1ccccc1OCCSc1ccc(Cl)cc1 | -13.8 | 4.9 | -6.2 | 0.0 | 4.8
CCOC(=O)c1c(C)[nH]c(C(=O)OCC(=O)Nc2cccnc2Cl)c1C | x | -21.0 | -0.1 | -0.2 | 11.0
Cc1occc1C(=O)Nc1cc(C(C)(C)C)on1 | -1.3 | 7.0 | 56.1* | 2.2 | 28.2
Cc1nc(Nc2ccc(Cl)cc2)c(C#N)c(=O)[nH]1 | -11.6 | -5.4 | 3.3 | 0.0 | 70.8*
CCc1cccc(NC(=S)Nc2cccc3ccccc23)c1 | -9.4 | -2.8 | 41.6 | 3.7 | 78.1*
CCCn1cccc(C(=O)Nc2ccc(OC)cc2)c1=O | 5.4 | -2.7 | -16.8 | -9.4 | 75.4*
Cn1c(CC2C(=O)Nc3ccc(Br)cc32)nc2ccccc2c1=O (centres undefined) | -7.5 | -2.6 | -6.0 | 0.2 | 50.2*
O=C(Nc1ccc2c(c1)OCCO2)C1CCCN1C(=O)Nc1ccc(F)cc1 (centres undefined) | -13.5 | 6.6 | -2.1 | -0.5 | 0.0
COc1ccc(/C=C/S(=O)(=O)NCc2ccccc2)cc1OC | 18.4 | 21.4 | 1.2 | 0.2 | -0.9
COc1ccc(N2CCN(C(=O)Cc3ccc(S(=O)(=O)N4CCOCC4)s3)CC2)cc1 | 5.3 | -1.4 | 6.9 | -1.2 | 2.2
CC(=O)CC(C)(C)NC(C)=S | -2.4 | 2.9 | 2.1 | -0.2 | -1.0
CN(CC(=O)Nc1ccc(F)c(F)c1F)C(=O)C1=NN(c2ccccc2)C(=O)CC1 | x | x | x | x | 7.4
Cc1cc(Cl)ccc1C(=O)C1CCCN(C(=O)c2cccnc2C)C1 (centres undefined) | 13.1 | -0.2 | -6.0 | -0.6 | 2.4
COc1ccc(NC(=O)c2oc3ccccc3c2NC(=O)C2CC2)cc1 | -4.7 | -16.1 | 3.6 | -0.1 | 72.1*
COc1ccccc1NC(=O)/C=C/c1cc([N+](=O)[O-])ccc1OC(F)F | -1.2 | -7.1 | 5.5 | -0.4 | 49.0*
CCOc1ccc(-c2[nH]ncc2Oc2ccccc2OCC)c(O)c1 | -2.2 | -22.9 | 26.2 | 0.2 | 42.3
COc1ccc(-n2nc3cc(C)c(N)c(Br)c3n2)cc1 | -7.0 | -5.1 | 30.3 | 3.4 | 48.8*
Nn1cc(-c2ccccc2)nc1SCC(=O)Nc1ccc2c(c1)OCO2 | -3.4 | -13.8 | -17.3 | 0.3 | 68.5*
Cc1sc2ncnc(N3CCC(C(=O)Nc4ccc(Br)cc4Br)CC3)c2c1C | x | -12.7 | -11.0 | -0.3 | -0.3
Cc1ccsc1C(=O)NCCc1nnc2ccccn12 | -5.9 | -2.0 | 0.4 | 2.2 | 3.8
COc1ccc(-c2nn(-c3ccccc3)cc2/C=N/Nc2ccc3ccccc3n2)cc1OC | 6.3 | -9.2 | 3.5 | 0.3 | 48.9*
Cc1cc(C)c2nc(NNC(=O)c3ccc(S(=O)(=O)N4CCCC(C)C4)cc3)sc2c1 (centres undefined) | 2.2 | 0.3 | 2.7 | 26.4* | 23.1
CCOC(=O)c1c(S(=O)(=O)N2CCC(C)CC2)c(C)n(C)c1C | -9.1 | -9.4 | -3.5 | 44.0* | 4.3
SMILES | p-CIP stab down | PolyA inh | Platelet DG rel | HIF activator | AHR activator
COC(=O)CN1C(=O)[C@H]2[C@@H](c3ccc(C)o3)N3C(=O)CN(CC4CC4)C(=O)[C@@]3(Cc3ccccc3)[C@H]2C1=O | -9.4 | -11.7 | -0.8 | 286.7* | -1.7
CCOc1cc(CNc2ccc3cn[nH]c3c2)ccc1OC | -5.3 | 2.4 | 8.6 | 0.2 | 53.3*
CS(=O)(=O)c1ccc(-c2sc3ccccc3c2C#CCCO)cc1 | x | x | x | x | 6.2
Fc1ccccc1-n1cc(-c2ccccc2)[nH]c1=S | -9.9 | -0.6 | -3.7 | 3.6 | 35.8
COc1cc(NC(=O)CSc2cc(C)c3cc(C)cc(C)c3n2)c(C(=O)O)cc1OC | -8.2 | 15.5 | -3.3 | -1.8 | 1.9
Fc1ccc(C2=CC(c3ccco3)n3ncnc3N2)cc1 (centres undefined) | 1.9 | 6.3 | -4.4 | -0.6 | 15.0
